Screening results deposited in PubChem by National Center for Advancing Translational Sciences (NCATS).
FMDV inh = High Throughput Screening for Foot and Mouth Disease Virus Antivirals | FMDV antiviral cell-based qHTS | Potency, µM (top dose mostly 57.9 µM), for the others: at the top dose activity change, negative = inhibition, hits mostly inhibitors | 410,000 tested, 1.2% active; calls by dose curve; tested in HEK293T cells; note: read-out not given here; potency is the fitted concentration of half-maximal effect; % is set by controls: 0 for no effect and ±100 for the full control effect; nearly all actives have a fitted effect of over 45% in size
HCMV inh = qHTS Assay for inhibitors of the human cytomegalovirus (HCMV) | HFF cells, HCMV-luciferase reporter, 72 h; stronger effect = lower value | activity change, negative = inhibition, % at 57.5 µM | AID 1259415, 2018 | 410,000 tested, 4.5% active; in the data active = activity change below about -60%; inconclusive = no clear call, values can overlap the other calls; inactive = above about -39%; note: % is set by controls: 0 for no effect and ±100 for the full control effect
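HFF cells seeded 16 h at 37C, treated with compounds, infected with luciferase-reporter HCMV at MOI 1 PFU/cell; luciferase read at 72 h post infection, normalized to buffer-only and Salinomycin controls.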
LASV entry inh = qHTS for Inhibitors of binding or entry into cells for Lassa Virus | Lassa virus pseudotype entry inhibition, cell reporter | Potency, µM (series often up to 37.9 µM), inactives show top-dose activity change, negative = inhibition, actives largely listed as inhibitors | 300,000 tested, 1.2% active | AID 540256, 2011; calls by dose curve; tested in HEK293 cells; note: potency is the fitted concentration of half-maximal effect; % is set by controls: 0 for no effect and ±100 for the full control effect; nearly all actives have a fitted effect of over 50% in size
HCV inhibitor = qHTS Assay for Inhibitors of Hepatitis C Virus (HCV) | AID 651820, 2012 | 340,000 tested, 3.4% active | Potency, µM (top dose mostly 41.8 µM), for the others: top-dose activity change, negative = inhibition, hits mostly inhibitors | Huh7.5.1 HCVcc-Cre infection, luciferase reporter, 44 h; active = well fitted inhibition curve with a large enough effect; inconclusive = small, poorly fitted or top-dose-only effect, or another doubt; inactive = no such curve, though single readings can be large or run the other way; note: potency is the fitted concentration of half-maximal effect; % is set by controls: 0 for no effect and ±100 for the full control effect
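Cells (1,000/well) were plated 4 h before compound, then infected with HCVcc-Cre virus (~0.5 moi). After 44 h further culture, infection was read as luciferase luminescence following a 15 min substrate incubation at room temperature.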
SARS PLpro yeast = qHTS of Yeast-based Assay for SARS-CoV PLP; S. cerevisiae expressing SARS-CoV PLpro, growth rescue; Potency, µM (top dose mostly 32.9 µM), without a hit: top-dose activity, positive = growth rescue, hits mostly activators; 330,000 tested, 0.19% active; AID 485353, 2010; calls by dose curve; note: potency is the fitted concentration of half-maximal effect; 0% is about no effect; nearly all actives have a fitted effect of over 55% in size
Marburg entry inh = qHTS for inhibitors of binding or entry into cells for Marburg Virus; Potency, µM (doses to about 37.8 µM), inactives show top-dose activity change, negative = inhibition, usual class: inhibitors; 300,000 tested, 1.8% active; Marburg virus pseudotyped entry inhibition, cell reporter; calls by dose curve; tested in HEK293 cells; note: potency is the fitted concentration of half-maximal effect; % is set by controls: 0 for no effect and ±100 for the full control effect
An asterisk follows results filed as active; ? = inconclusive; . = no result given; ! = repeats disagree; [ ] = dose if it differs, or a comment. Only some compounds are listed: those with a hit (about 8% of all), similar ones and a draw of the others.

SMILES	FMDV inh	HCMV inh	LASV entry inh	HCV inhibitor	SARS PLpro yeast	Marburg entry inh
S=c1[nH]nc(COc2ccccc2)n1/N=C/c1ccco1	-9.4%	?	-22.5%[46.1 µM]	13.5%	0.7%	?
CC(NC(=O)CN(c1cccc(C(F)(F)F)c1)S(=O)(=O)c1ccc(Cl)c([N+](=O)[O-])c1)c1ccccc1 (stereo unspecified)	?	45.6	?	?	-11.4%	?
CC(=O)Oc1ccc(-c2ccc(C(=O)OCC(=O)c3c(N)n(C)c(=O)n(C)c3=O)cc2)cc1	-14.8%	-62.1*	.	?	16.7%	.
CNC(=O)c1ccccc1NC(=O)c1cccc(S(=O)(=O)N2CCC(C)CC2)c1	0.1%	-34.6	22.4µM*	?	-22.6%	?
COCCCNC(=O)c1cnn(-c2ncc3c(n2)-c2ccccc2CCC3)c1C	40.0%	.	.	.	.	.
CCOC(=O)CN(C(=O)c1snc(C(N)=O)c1N)C(C(=O)NCCC(C)C)c1ccc(C)cc1 (stereo unspecified)	1.4%	-16.3	.	.	.	.
c1ccc(N2CCN(c3nc(-c4ccccn4)nc4ccccc34)CC2)cc1	?	-99.4*	?	3.16µM*	-16.8%	?
O=C(Nc1ccc(Oc2cccnc2)cc1)C1CCN(Cc2cc(Cl)ccc2O)CC1	7.94µM*	-82.8*	.	?	15.9%	.
CN(Cc1cnn(-c2ccccc2)c1)C(=O)c1cccc(S(=O)(=O)N(C)c2ccccc2)c1	0.0%	-26.1	.	.	.	.
O=c1c(=O)n(-c2ccccc2)ccn1Cc1cccc(C(F)(F)F)c1	-0.8%	?	12.1%[46.1 µM]	.	.	.
O=C(NN=Cc1cccc([N+](=O)[O-])c1)c1cc(-c2cccnc2)nc2ccccc12	28.2µM*	-14.0	.	?	1.8%	.
CCOc1ccc(NC(=O)c2c(NCc3ccc(C)o3)sc3c2CCCCC3)cc1	-12.0%	-6.1	11.3%[46.1 µM]	.	.	.
CC(C)c1ccc(NC2CCCN(C(=O)c3ccc(N4CCOCC4)cc3)C2)cc1 (stereo unspecified)	28.2µM*	-30.8	-25.7%	?	-1.3%	-26.0%
Cc1cccc(Cn2c(SCc3ccc(C(=O)N4CCCCCC4)cc3)nc3ccncc32)c1	-24.3%	-90.2*	?	.	.	-23.7%[46.1 µM]
O=C1/C(=C\c2cccc([N+](=O)[O-])c2O)SC(=S)N1Cc1ccccc1	?	-63.6*	.	-15.5%	-8.5%	.
COc1ccc(-c2ccc3[nH]c4c(c3c2)CCN2C(=O)[C@@H]([C@H](C)O)[C@@H](N(C)C(=O)Nc3ccc(F)cc3)C[C@@H]42)cc1	?	-99.8*	.	.	.	.
Cc1noc(C)c1COc1cccc(C(=O)NCCc2c[nH]c3ccccc23)c1	-18.0%	28.5	10µM*	?	-1.3%	?
CCOC(=O)C1CCCN(C(=O)c2cccc(NC(=O)c3nsc4ccccc34)c2)C1 (stereo unspecified)	15.2%	69.6	?	.	.	.
COC(=O)c1cn(C(=O)c2ccc(F)cc2)c2ccccc12	-3.4%	-0.7	.	4.1%	17.2%	.
COc1ccc(NC(=O)N(C)C[C@@H]2OCc3cnnn3CCCC(=O)N([C@@H](C)CO)C[C@H]2C)cc1	-8.7%	-2.5	.	.	.	.
CCN(CC(=O)Nc1ccc(NC(C)=O)cc1)C(=O)c1ccc(COc2ccc(C(C)(C)C)cc2)cc1	-23.5%	-61.6*	.	?	.	.
O=C(O)c1ccc(NC(=O)c2ccccc2NC(=O)c2cccc(Br)c2)cc1	7.9%	-34.2	4.5%	-17.9%	1.1%	15.9%
CC1CCCN(CC(O)COC(c2ccccc2)c2ccccc2)C1 (stereo unspecified)	1.4%	-27.5	?	?	-0.2%	3.98µM*
